Data published in PubChem BioAssay AID651820 (National Center for Advancing Translational Sciences (NCATS), 2012).
In all, about 340,000 compounds went through this assay and about 12,000 (3.5%) were called active. About 18% were inconclusive and are not listed. The entries come from a sample that favours actives as a whole. Values without a mark were called inactive. The call rests on the fitted dose curve; in most records, active means well fitted inhibition curve with a large enough effect; inconclusive means small, poorly fitted or top-dose-only effect, or another doubt; inactive means no such curve, though single readings can be large or run the other way.

Assay: qHTS Assay for Inhibitors of Hepatitis C Virus (HCV)
Conditions: Huh7.5.1 HCVcc-Cre infection, luciferase reporter, 44 h; series mostly up to 41.8 µM; activity change, negative = inhibition: at the top concentration
Method in brief: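 Antiviral activity was scored by luciferase reporter output from cells infected with HCVcc-Cre (~0.5 moi) in presence of compound, 44 h infection period, cells seeded 1,000/well 4 h prior.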
On the % scale 0 is the no-effect control and ±100 the full control effect; potency means the concentration at half of the fitted maximal effect.

SMILES | activity change, negative = inhibition [%] | Potency
Cc1ccc(-c2nc(CS(=O)CC(=O)NC3CCCC3)c(C)o2)cc1 (centres undefined) | -19.2 | –
O=C1COc2ccc(C(=O)COC(=O)CCOc3ccccc3)cc2N1 | 35.1 | –
C[C@]12CCC(=O)C=C1C=CC1C2CC[C@@]2(C)C1CC[C@@]21CCC(=O)O1 (some centres undefined) | -13.4 | –
Cn1cccc1C(=O)OCC(=O)NCCc1ccccc1 | 14 | –
O=C1NCC(Nc2ccccc2)C(=O)N1 (centres undefined) | 9.38 | –
CC1CC(C)CN(C(=O)COC(=O)c2ccc3ncsc3c2)C1 (centres undefined) | -5.2 | –
CC1(C)CC(N2CCN(C(c3ccccc3)c3ccccc3)CC2)=CC(=[N+]2CCCCC2)C1 | – | 3.16 µM (active)
Cc1nc(Nc2ccccc2C)c2cnn(C)c2n1 | 8.38 | –
Cc1ccc(C)c(NC(=S)NNC(=O)c2csc(C)c2)c1 | 8.71 | –
Cc1ccccc1CSCCNC(=O)c1ccc(Cl)c(S(=O)(=O)N2CCOCC2)c1 | – | 11.2 µM (active)
CCOc1ccc(-c2nnc3ccc(SC)nn23)cc1 | -21.9 | –
Cn1nnnc1SCC(=O)Nc1nc2ccccc2s1 | -9.51 | –
CC(NC(=O)COC(=O)CCC(=O)c1ccc(Cl)cc1)c1ccccc1 (centres undefined) | -14.6 | –
CC1CCCCC12NC(=O)N(CC(=O)OCc1c(F)cccc1Cl)C2=O (centres undefined) | 12.2 | –
O=C1[C@@H](c2ccccc2)[C@@H](c2ccccc2)N1c1cccnc1 | – | 5.01 µM (active)
CC(C)(C)C(=O)OCc1nc(-c2ccc(O)c(O)c2)cs1 | -67.3 | –
COc1ccc(-c2oc3ncnc(NCCCO)c3c2-c2ccc(OC)cc2)cc1 | – | 12.6 µM (active)
O=C(Nc1ccc(Cl)cn1)c1cnn2cccnc12 | 10.6 | –
Cc1n[nH]c(=O)c2c(NC(=O)CSc3ccccc3F)oc(C)c12 | -1.71 | –
C=CCn1c(=O)n(C)c2c(=O)n(C)c(=O)n(C)c21 | 12.5 | –
Cc1cccc(NC(=O)Cn2c(=O)n(Cc3ccccc3)c(=O)c3c(C)c(C)sc32)c1 | – | 10 µM (active)
CS(=O)(=O)c1ccc(C(=O)OCC(=O)NNC(=O)COc2ccc(Cl)cc2)cc1 | 11.5 | –
COC(=O)c1ccc(-c2c(-c3ccccc3)ncc3cc(OC)c(OC)cc23)cc1 | -3.02 | –
CCOC(=O)c1cc2c(=O)n3ccccc3nc2n(CC(C)C)c1=NC(=O)c1c(-c2c(F)cccc2Cl)noc1C | – | 10 µM (active)
Cc1cc(C)c(C)c(S(=O)(=O)Nc2cccnc2)c1C | 3.82 | –
O=C(CN1C(=O)NC(Cc2c[nH]c3ccccc23)C1=O)Nc1ccccc1C(F)(F)F (centres undefined) | 10.9 | –
CCCCNc1nc2c(c(=O)[nH]c(=O)n2C)n1CCOc1ccccc1 | -4.32 | –
C=CC[C@H](CC(=O)OC(C)(C)C)C(=O)OC[C@H]1CCCN1C(=O)[C@H](CC=C)CC(=O)N(CCO)Cc1ccccc1 | -2.88 | –
CCOc1ccc(OCC(=O)OC(C)C(=O)NC2CCCCC2C)cc1 (centres undefined) | 14.8 | –
